The source of these data is PubChem BioAssay (NCI).

The structures appear in SMILES notation. The panel holds about 79,000 compounds, 15% with a hit somewhere; the sample as a whole holds those more often. Values without a mark were called inactive. Cut-off read from the data, not from the text of the source: active = growth inhibition above about 70%; inactive = the rest.

The nature of this experiment: NCI Yeast Anticancer Drug Screen. Data for the mlh1 rad18 strain (AID 175). The note with it: S. cerevisiae mlh1 rad18 strain growth inhibition; at 50.0 µM; hits give high values. As for the experimental part: Growth inhibition of yeast strains with defined genetic alterations is measured as a screen for potential anti-cancer activity. Selected strains with alterations in DNA damage repair or cell cycle control were exposed to compounds and growth inhibition was measured relative to vehicle treated controls. The strain used in this assay is mlh1 rad18
Regarding `CC1CCC(C)(C)c2ccccc21` (stereo not given), the growth inhibition is 2.3%.
The same measure for `CCOS(=O)(=O)c1ccc([N+](=O)[O-])cc1`: 5.8%; for `O=C(O)c1ccccc1Cc1ccc2c(c1)CCCC2`: 47.3%; for `Cc1c(Cl)cccc1N=C=S`: 8.7%.
Then `ClCC(Cl)C1CCC(Cl)C(Cl)C1` (stereo not given), with 19.8%.
As to `CC(C)N(CCCC#N)C(C)C`, the growth inhibition is 8.05%.
The same measure for `COC(=O)c1ccc([N+](=O)[O-])c(C)c1`: -27.6%; for `CCN(C(=O)Nc1ccccc1Cl)c1ccccc1`: 11.6%; for `C/C(O)=C(/C=N/C(=S)Nc1ccccc1)C(=O)Nc1ccccc1C`: 24.9%.
Then `Cc1cc(C)cc(OCC(=O)O)c1`, with 3.4%; and `C/C(=N\N=C(/C)c1cccc([N+](=O)[O-])c1)c1cccc([N+](=O)[O-])c1`, with -7.7%.
The same measure for `c1ccc(Nc2ccccn2)nc1`: -24.6%; for `N#C/C(=C\c1ccc2c(c1)OCO2)c1ccccc1`: 24.1%.
Consider `CC(=O)c1cccc(O)c1`, for which the growth inhibition is 17.7%.
For the molecule `Cn1c(=O)[nH]c2ccccc2c1=O`, the growth inhibition is 5.05%.
Then `OCCc1ccc(Cl)cc1`, with 7.9%; and `O=C(OC1CCCC1)c1ccccc1Cl`, with 23.2%.
`COc1ccc2c(ccc[n+]2C)c1`: the growth inhibition was -25.4%.
The same measure for `CC(=O)Nc1ccc(/C=C2\SC(=S)N(/C=C(\C(C)=O)C(N)=O)C2=O)cc1`: -11.2%; for `c1ccc(-c2ccc3ccccc3c2)cc1`: -14.2%; for `C#CC(O)c1ccccc1` (stereo not given): -0.65%.
Then `CC(C)(C)NCCC(O)c1cc(C(F)(F)F)nc2c(C(F)(F)F)cccc12` (stereo not given), with 0.15%; and `NC(=O)OCCO`, with 26.5%.
Then `Ic1cccs1`, with 11.8%; and `CCCCCCCCCCC(=O)CCCCCCCCCC`, with 7.05%; and `Nc1ncnc(Nc2ccc(C(F)(F)F)cc2)n1`, with 17.9%.
`O=S(=O)(O)c1ccc(O)c(C2CCCCC2)c1`: the growth inhibition is 31.4%.
Then `C=COC(=O)CCOCC(CC)CCCC` (stereo not given), with -6.55%.
Then `C=C(c1ccc(N(C)C)cc1)c1ccc(N(C)C)cc1`, with -5.3%; and `CCOc1ccc2c(c1)c(C)cc(C)[n+]2CC`, with -3.4%.
Then `Cc1cccc(C)c1NC(=S)/N=C\c1c(O)[nH]c(=O)[nH]c1=O`, with -57.2%.
Consider `Cn1c2ccccc2c2nnc(NCCCCO)nc21`, for which the growth inhibition was 41.2%.
As for `NC(=O)c1cc2c3ccccc3ccn2c1-c1ccccc1`, the growth inhibition is 60%.
The same measure for `Clc1ccc(/C=C/c2ccccn2)cc1`: 28.4%; for `c1ccc2[nH]c(Cc3nc4ccccc4[nH]3)nc2c1`: 10.2%; for `CC(C)(CC(=O)O)CC(=O)O`: 14.8%.
On to `CC1CC(C)S(=O)(=O)C1` (stereo not given), for which the growth inhibition is -2%.
In the case of `O=C(c1ccccc1)c1ccc(-c2ccc(O)cc2)cc1`, the growth inhibition was -8%.
For the molecule `CCCC(=O)CC(=O)c1ccccc1`, the growth inhibition is 4.4%.
With `CCN(CC)CCN1CNC(=S)NC1`, the growth inhibition is -7.15%.
